Drawing on PubChem BioAssay, this text covers composite z-score and composite Z-score for 16 compounds.

The source made the active and inactive calls.

The target of one experiment is Albumin (Bos taurus) (UniProt P02769). In words: bovine serum albumin binders on microarray, profiling panel, artefact control for SMM control protein annotation, biochemical, small-molecule microarray, Alexa647 label, 635/667 nm fluorescence (AID 1118).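 Also: score merges 667 nm emission intensity and signal-to-noise per printed compound spot.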 To be noted: BSA-A647 binding, fluorescence 635 nm, higher = more signal.
Experiment [1] is described as follows: small-molecule microarray binders of probe aXIP, primary screen, biochemical, NeuroSMM set, 635/667 nm fluorescence (AID 1119).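 Also: probe is the protein aXip251-270 applied at 1 µg/mL to compound-printed slides; binding of probe to printed compounds measured as 667 nm fluorescence plus signal to noise.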 To be noted: higher = more signal, called active from +8 up or from −8 down.
Experiment [2] is described as follows: small-molecule binders of probe aNOTCH3, primary screen, biochemical, small-molecule microarray, 635/667 nm fluorescence (AID 1120).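 Also: probe is a biotin-tagged antibody raised against NOTCH3 rather than NOTCH3 protein; score merges spot fluorescence near 667 nm with spot signal to noise.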 The note with it: higher = more signal.
The nature of experiment [3]: small-molecule binders of probe aNOTCH2, primary screen, biochemical, small-molecule microarray, 635/667 nm fluorescence (AID 1121).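 Also: score merges feature fluorescence read at 667 nm with its signal to noise.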 The note with it: higher = more signal.
Experiment [4] concerns the target Carbonic anhydrase 2 (Homo sapiens) (UniProt P00918). In words: CAII small-molecule binders, profiling panel, biochemical, small-molecule microarray, Alexa647-labelled CAII (AID 1122). To be noted: CAII-A647 binding fluorescence, higher = more signal.
Experiment [5] can be described thus: COS7 lysate on small-molecule microarray, probe aHis, 635 nm (AID 1123).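 Also: z-score combines 667nm fluorescence intensity with signal-to-noise per printed compound spot.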 The note with it: COS7 cell lysate, fluorescence, higher = more signal.
Experiment [6] is described as follows: compound binding in COS7 lysate, probe aLAP1, primary screen, cell lysate, small-molecule microarray (AID 1124).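 Also: lysate comes from COS7 cells expressing LAP1 and is applied at 0.3 µg/mL; score merges spot fluorescence near 667 nm with signal-to-noise over triplicate slides.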 To be noted: probe aLAP1, fluorescence, higher = more signal.
For the next experiment, the system named is Sam68 (KHDRBS1). In words: Sam68 small-molecule binders, primary screen, biochemical, small-molecule microarray, 635 nm fluorescence (AID 1125).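 Also: score merges 667 nm channel intensity with signal to noise over triplicate slides.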 To be noted: small-molecule microarray binding, higher = more signal.
The subject of experiment [7] is Chordin-like protein 2 (CHRDL2). The experiment can be described thus: CHRDL2 small-molecule binders, primary screen, biochemical, small-molecule microarray, 635 nm fluorescence (AID 1126).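 Also: printed compound slides probed with Chrdl2 protein at 4 µg/mL for 1 h at 4 C; score merges 667 nm emission intensity with signal to noise over three replicate slides.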 To be noted: small-molecule microarray binding, fluorescence 635 nm; higher = more signal.
Experiment [8] deals with Concanavalin-A (Canavalia ensiformis) (UniProt P02866). In words: ConA small-molecule binders, primary screen, artefact control for SMM control protein annotation, biochemical, small-molecule microarray, Alexa647 label, 635 nm (AID 1127).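 Also: z combines 667 nm emission intensity with signal-to-noise across three replicate slides.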 To be noted: ConA-A647 binding fluorescence, higher = more signal.
Sequence of Concanavalin-A (Canavalia ensiformis) (P02866 whole entry, looked up): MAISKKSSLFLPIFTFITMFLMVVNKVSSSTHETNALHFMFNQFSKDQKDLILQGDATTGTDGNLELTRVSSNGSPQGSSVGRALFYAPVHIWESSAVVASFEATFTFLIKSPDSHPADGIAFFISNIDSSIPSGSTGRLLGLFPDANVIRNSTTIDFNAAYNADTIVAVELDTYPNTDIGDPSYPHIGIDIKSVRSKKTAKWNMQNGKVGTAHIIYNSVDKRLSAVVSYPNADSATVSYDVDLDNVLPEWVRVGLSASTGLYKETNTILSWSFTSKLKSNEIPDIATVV

Sequence of Albumin (Bos taurus) (P02769 whole entry, looked up): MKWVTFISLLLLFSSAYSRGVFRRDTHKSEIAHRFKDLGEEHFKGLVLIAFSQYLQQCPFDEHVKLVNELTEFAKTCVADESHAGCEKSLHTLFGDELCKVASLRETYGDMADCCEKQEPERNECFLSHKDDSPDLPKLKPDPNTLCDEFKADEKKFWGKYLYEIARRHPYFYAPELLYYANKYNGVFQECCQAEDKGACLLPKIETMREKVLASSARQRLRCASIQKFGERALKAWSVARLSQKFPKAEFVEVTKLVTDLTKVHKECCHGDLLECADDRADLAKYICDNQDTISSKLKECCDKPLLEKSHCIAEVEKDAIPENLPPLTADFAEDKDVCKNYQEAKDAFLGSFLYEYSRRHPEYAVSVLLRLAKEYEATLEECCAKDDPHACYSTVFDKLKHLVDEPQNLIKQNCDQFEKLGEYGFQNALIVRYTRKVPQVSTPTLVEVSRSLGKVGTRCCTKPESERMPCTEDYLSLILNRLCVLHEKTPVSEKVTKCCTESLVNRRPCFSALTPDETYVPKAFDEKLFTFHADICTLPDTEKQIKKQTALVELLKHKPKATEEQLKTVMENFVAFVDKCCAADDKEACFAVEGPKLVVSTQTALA

Consider `COc1ccccc1CN1C(=O)c2ccccc2[C@@H](C(=O)NCCCN(C)C)[C@@H]1c1ccc(CO)cc1`, for which the composite z-score is 0.303 in the experiment with Albumin (Bos taurus); -0.2 in experiment [2]; -0.152 in [3]; 0.733 in experiment [4]; -0.171 in experiment [5]; 0.323 in experiment [6]. For the same compound, the composite z-score with Sam68 (KHDRBS1) was -2.03; in experiment [7], 0.288; in experiment [8] it was 0.343. Further, the composite Z-score in experiment [1] is 0.0241 (inactive).
Turning to `COCCn1c(C(=O)N2CCCC2)cc2c1C[C@H]1CN(C(=O)c3ccccc3)[C@@](Cc3ccccc3)(C(=O)OC)[C@@H]21`, the composite z-score was found to be 1.03 with Albumin (Bos taurus); 0.676 in [2]; 0.6 in [3]; 0.676 in experiment [4]; 3.14 in [5]; 0.403 in [6]. Besides, the composite z-score is 1.29 in the experiment with Sam68 (KHDRBS1), -0.133 in [7] and 1.11 in experiment [8]. In addition, the composite Z-score in [1] is 0.239 (inactive).
Turning to `CC(C)(C)OC(=O)CC[C@]1(C(N)=O)N=C(c2ccc(OCCCO)cc2)O[C@H]1c1ccccc1CN=[N+]=[N-]`, the composite z-score with Albumin (Bos taurus) was found to be 0.712; in [2], 0.761; in [3] it was 0.234; in [4], 0.981; in [5], 3.63; in [6], 0.666. The results for the composite z-score (in the experiment with Sam68 (KHDRBS1); in experiment [7]; in experiment [8]) were 1.33, -0.894 and 0.831, respectively. For the same compound, in experiment [1], the composite Z-score was 0.523 (inactive).
Regarding `CO[C@H]1O[C@H](CO)[C@@H](OC(=O)Nc2ccc(C(F)(F)F)cc2)[C@H](OC(=O)Nc2ccccc2-c2ccccc2)[C@H]1OC(=O)Nc1ccccc1-c1ccccc1`, the composite z-score with Albumin (Bos taurus) is -0.792; in experiment [2] it was 0.144; in [3] it was -0.0406; in experiment [4], 0.693; in experiment [5] it was 2.22; in [6], -0.244. For the same compound, the results for the composite z-score (in the experiment on Sam68 (KHDRBS1); in [7]; in experiment [8]) were 1.3, -0.0407 and 1.2, respectively. In addition, the composite Z-score in [1] was 0.259 (inactive).
For the compound `COCCOC(=O)N1C(=O)[C@@]2(c3cc(C#CCNC(N)=O)ccc31)[C@H](C(=O)NC[C@H](O)c1ccccc1)[C@H]1C(=O)O[C@H](c3ccccc3)[C@H](c3ccccc3)N1[C@@H]2c1ccc(OCCO)cc1`, the composite z-score with Albumin (Bos taurus) was 0.472; in experiment [2], 0.0018; in [3] it was -0.2; in experiment [4], 0.355; in experiment [5], 0.245; in experiment [6] it was 0.666. The composite z-score with Sam68 (KHDRBS1) was determined as 1.26; in experiment [7] it was 0.285; in experiment [8], 1.02. Besides, the composite Z-score in [1] is -0.102 (inactive).
With `COc1ccc([Si](C)(C)[C@H]2[C@H](CCO)O[C@@]3(C(=O)N(Cc4ccc(N5CCOC5=O)cc4)c4ccccc43)[C@@H]2C)cc1`, the composite z-score with Albumin (Bos taurus) was 0.243; in experiment [2], -0.0697; in experiment [3] it was -0.1; in [4], 0.417; in experiment [5], 1.5; in [6], 0.171. In addition, the composite z-score in the experiment with Sam68 (KHDRBS1) is 0.968; in experiment [7], -0.07; in [8] it was 1.11. In experiment [1], the composite Z-score was -0.392 (inactive).
On to `CCCCN1CC=CC23O[C@@H]4/C=C\CCC(C)OC(=O)C4[C@H]2C(=O)N(C(C)CO)[C@@H]3C1=O` (stereo not given in full), for which the composite z-score is -1.58 in the experiment with Albumin (Bos taurus); -0.0498 in experiment [2]; -0.0907 in [3]; 0.822 in experiment [4]; -0.986 in [5]; 0.103 in experiment [6]. Further, the figures for the composite z-score (in the experiment with Sam68 (KHDRBS1); in experiment [7]; in experiment [8]) were -0.879, -0.0668 and -0.59, respectively. Moreover, the composite Z-score in experiment [1] is 0.319 (inactive).
In the case of `CC(C)C[C@@H]1NC(=O)[C@@]23C(=O)N[C@@H](Cc4ccccc4)C2[C@H](C)[C@@]2(C)O[C@H]2C3/C=C/C/C=C\CNC(=O)[C@@H](CC(C)C)NC1=O` (stereo not given in full), the composite z-score was 0.757 with Albumin (Bos taurus); -0.0311 in [2]; -0.167 in experiment [3]; 0.599 in [4]; 0.925 in [5]; 0.285 in [6]. Besides, the composite z-score is 1.3 in the experiment with Sam68 (KHDRBS1), 0.732 in experiment [7] and -1.14 in experiment [8]. Also, the composite Z-score in experiment [1] was 0.183 (inactive).
Take `C=C(CCCC)/C(=C/C[C@H](OC(C)=O)c1cccc(OCCO)c1)c1cc(C(=O)OC)ccc1OC`: the composite z-score in the experiment with Albumin (Bos taurus) is 0.387; in [2] it was -0.21; in experiment [3], -0.132; in experiment [4] it was 0.355; in experiment [5], -0.148; in experiment [6], 0.147. Also, the composite z-score was 0.302 in the experiment on Sam68 (KHDRBS1), -0.149 in experiment [7] and -0.795 in experiment [8]. In [1], the composite Z-score was -0.822 (inactive).
As to `COC(=O)[C@@]1(Cc2ccc(F)cc2)[C@H]2c3cc(C(=O)N(C)C)n(CCO)c3C[C@H]2CN1C(=O)c1ccccc1`, the composite z-score with Albumin (Bos taurus) was 1.13; in [2] it was -0.0448; in experiment [3], 0.0746; in experiment [4], 0.861; in experiment [5], 1.97; in [6], 1.21. Further, the composite z-score in the experiment with Sam68 (KHDRBS1) is -0.206; in experiment [7], -0.437; in [8] it was -0.0249. Besides, the composite Z-score in experiment [1] is -0.551 (inactive).
In the case of `CCCCC(=C=CC[C@@H](O)c1cccc(OCCO)c1)CCO`, the composite z-score is 0.319 with Albumin (Bos taurus); -0.119 in experiment [2]; -0.142 in [3]; 0.34 in experiment [4]; 0.592 in experiment [5]; 0.0297 in [6]. Further, the composite z-score in the experiment on Sam68 (KHDRBS1) is 0.158; in experiment [7], -0.596; in [8], -0.0305. The composite Z-score in experiment [1] is -0.462 (inactive).
Turning to `COc1cc2c(cc1O)C(c1ccc(CN3CCCC3)cc1)N(Cc1ccc([N+](=O)[O-])o1)CC2` (stereo not given), the composite z-score was 0.847 with Albumin (Bos taurus); 0.0469 in experiment [2]; -0.0959 in experiment [3]; 0.91 in experiment [4]; 0.542 in experiment [5]; 0.774 in experiment [6]. Also, the composite z-score in the experiment with Sam68 (KHDRBS1) was -0.768; in experiment [7] it was -0.881; in [8], 0.387. The composite Z-score in experiment [1] was 0.27 (inactive).
Take `C=C(COC)C(=O)CC[C@@H](OC(=O)c1cccnc1)c1cccc(OCCO)c1`: the composite z-score was 0.0464 with Albumin (Bos taurus); 0.158 in experiment [2]; -0.107 in [3]; 0.75 in experiment [4]; 0.148 in experiment [5]; -0.292 in experiment [6]. In addition, the figures for the composite z-score (in the experiment with Sam68 (KHDRBS1); in experiment [7]; in experiment [8]) were 0.804, 0.423 and -0.095, respectively. For the same compound, the composite Z-score in experiment [1] was -0.239 (inactive).
With `CCOC(=O)C1=CC[C@@H](c2ccccc2Cl)N(S(=O)(=O)c2ccc(C)cc2)[C@H]1c1cccc(OC)c1`, the composite z-score with Albumin (Bos taurus) was 0.453; in experiment [2], -0.014; in [3], -0.115; in [4] it was 0.304; in experiment [5] it was 0.878; in [6], -0.151. Besides, the results for the composite z-score (in the experiment with Sam68 (KHDRBS1); in experiment [7]; in [8]) were 0.371, -0.0126 and 0.577, respectively. Also, the composite Z-score in [1] was -0.161 (inactive).
On to `COc1ccc(CCNC(=O)[C@@H]2c3ccccc3C(=O)N(CC34CC5CC(CC(C5)C3)C4)[C@H]2c2ccc(CO)cc2)cc1`, for which the composite z-score in the experiment with Albumin (Bos taurus) was 0.764; in experiment [2] it was 0.0206; in experiment [3], -0.132; in experiment [4] it was 0.539; in experiment [5] it was 1.7; in experiment [6], -0.0344. Further, the composite z-score with Sam68 (KHDRBS1) was determined as 1.22; in [7] it was 0.23; in [8], 1.11. The composite Z-score in [1] is -0.422 (inactive).
In the case of `Cc1ccc(S[C@]2(C(=O)NC3CC3)CC(=O)N(Cc3cc(C(F)(F)F)cc(C(F)(F)F)c3)[C@@H]2c2ccc(CO)cc2I)cc1`, the composite z-score was 0.0876 with Albumin (Bos taurus); -0.512 in experiment [2]; 0.381 in experiment [3]; 0.554 in [4]; 1.18 in [5]; 0.959 in experiment [6]. Besides, the composite z-score in the experiment on Sam68 (KHDRBS1) stood at 0.964; in experiment [7], 0.452; in experiment [8] it was 1.07. For the same compound, the composite Z-score in experiment [1] was 0.193 (inactive).
